Assay results reported in PubChem BioAssay (NCATS).
Inconclusive results are not listed. Activity calls are given as the source filed them. Calls come from the whole dose curve; as a rule, active = well fitted cell-killing curve with a large enough effect; inconclusive = small, poorly fitted or top-dose-only effect, or effect the other way; inactive = no such curve, though single readings can be large or run the other way.

Experiments:
[1] = Quantitative High-Throughput drug screen in 47 multiple myeloma cell lines against the NCATS MIPE library collection: KMS28PE_JCRB cell viability assay (AID 1918983); note: nearly all actives have a fitted effect of over 35% in size
Method in brief: (§1)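 Cells were exposed to library compounds for 48 hours, after which ATP was measured by CellTiter-Glo. Signal was taken as median relative luminescence units.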

[2] = Quantitative High-Throughput drug screen in 47 multiple myeloma cell lines against the NCATS MIPE library collection: SKMM1_PLB cell viability assay (AID 1919863); conditions: SKMM1 myeloma viability, CellTiter-Glo ATP, 48 h; viability: hits give low values; note: nearly all actives have a fitted effect of over 35% in size
Method in brief: as §1

[3] = Quantitative High-Throughput drug screen in 47 multiple myeloma cell lines against the NCATS MIPE library collection: U266_ATCC cell viability assay (AID 1919864); note: nearly all actives have a fitted effect of over 35% in size
Method in brief: as §1

[4] = Quantitative High-Throughput drug screen in 47 multiple myeloma cell lines against the NCATS MIPE library collection: OCIMY5_PLB cell viability assay (AID 1918988); note: nearly all actives have a fitted effect of over 65% in size
Method in brief: as §1

[5] = Quantitative High-Throughput drug screen in 47 multiple myeloma cell lines against the NCATS MIPE library collection: OPM1_PLB cell viability assay (AID 1918989); note: nearly all actives have a fitted effect of over 40% in size
Method in brief: as §1

[6] = Quantitative High-Throughput drug screen in 47 multiple myeloma cell lines against the NCATS MIPE library collection: XG1_PLB cell viability assay (AID 1919866); note: nearly all actives have a fitted effect of over 35% in size
Method in brief: as §1

[7] = Quantitative High-Throughput drug screen in 47 multiple myeloma cell lines against the NCATS MIPE library collection: OCIMY7_PLB cell viability assay (AID 1918987); conditions: OCI-MY7 myeloma viability, CellTiter-Glo ATP, 48 h; viability (% of DMSO): at 45.8 µM (top of the series); note: nearly all actives have a fitted effect of over 65% in size
Method in brief: as §1

[8] = Quantitative High-Throughput drug screen in 47 multiple myeloma cell lines against the NCATS MIPE library collection: L363_DSMZ cell viability assay (AID 1918984); note: nearly all actives have a fitted effect of over 40% in size
Method in brief: as §1

[9] = Quantitative High-Throughput drug screen in 47 multiple myeloma cell lines against the NCATS MIPE library collection: KMS34_JCRB cell viability assay (AID 1918985); note: nearly all actives have a fitted effect of over 40% in size
Method in brief: as §1

[10] = Quantitative High-Throughput drug screen in 47 multiple myeloma cell lines against the NCATS MIPE library collection: XG6_PLB cell viability assay (AID 1919865); note: nearly all actives have a fitted effect of over 40% in size
Method in brief: as §1
Potency is the fitted concentration of half-maximal effect.

CC[C@H]1OC(=O)[C@H](C)[C@@H](O[C@H]2C[C@@](C)(OC)[C@@H](O)[C@H](C)O2)[C@H](C)[C@@H](O[C@@H]2O[C@H](C)C[C@H](N(C)C)[C@@H]2O)[C@](C)(O)C[C@@H](C)CN(C)[C@H](C)[C@@H](O)[C@]1(C)O
active: Potency [2] 16.6 µM | Potency [3] 9.35 µM
inactive: Potency [1]

CN(C)c1cc(NC(=O)CNC(C)(C)C)c(O)c2c1C[C@@H]1C[C@H]3[C@H](N(C)C)C(=O)C(C(N)=O)=C(O)[C@@]3(O)C(=O)C1=C2O
inactive: Potency [1] | Potency [4] | Potency [5] | Potency [3] | Potency [6]

Cc1ccn(-c2ccc(-c3ncco3)cc2)c(=O)c1-c1ccc2nc(N)ncc2c1
active: Potency [7] 0.935 µM | Potency [5] 3.72 µM | Potency [6] 3.72 µM
inactive: Potency [1] | viability [2] 99.5%

CCCCCN(C)CCC(O)(P(=O)(O)O)P(=O)(O)O
inactive: Potency [8] | Potency [9] | Potency [7] | Potency [5] | Potency [10]

O=C(NC1CCOCC1)c1ccc(-c2cc(-c3cn[nH]c3-c3ccccn3)ccn2)cc1
inactive: Potency [1] | Potency [7] | Potency [5] | Potency [10]

CCc1ccc(C=C2SC(=S)NC2=O)cc1
inactive: Potency [1] | Potency [4]

C=C1C(=O)OC(CCCCCCCC)C1C(=O)O (configuration not stated)
inactive: Potency [8] | Potency [9]
active: Potency [7] 11.8 µM | Potency [10] 20.9 µM | Potency [6] 14.8 µM

CS(=O)(=O)N(Cc1ccco1)CC(O)Cn1c2ccccc2c2ccccc21 (configuration not stated)
active: Potency [9] 16.6 µM | Potency [7] 13.2 µM | Potency [6] 20.9 µM
inactive: Potency [8] | Potency [10]

O=C(O)c1cc(O)c2c(c1)C(=O)c1cccc(O)c1C2=O
inactive: Potency [10]
active: Potency [1] 30.3 µM | Potency [4] 48.1 µM

c1ccc2c(Cc3c[nH]c4ccccc34)c[nH]c2c1
active: Potency [1] 26.4 µM | Potency [7] 1.05 µM | Potency [4] 0.743 µM | Potency [5] 7.43 µM | Potency [2] 18.7 µM | Potency [10] 0.662 µM

CCc1ccc(OCc2ccccc2C(=O)Nc2ccc3nc(C)cc(N)c3c2)cc1
active: Potency [8] 1.18 µM | Potency [9] 7.43 µM | Potency [7] 1.05 µM | Potency [4] 7.43 µM | Potency [5] 1.32 µM | Potency [2] 6.62 µM | Potency [3] 5.9 µM | Potency [10] 1.05 µM | Potency [6] 1.48 µM

NC(=O)c1ccc2nc(-c3ccc(Oc4ccc(Cl)cc4)cc3)[nH]c2c1
inactive: Potency [1] | Potency [3]

Nc1ncnc2c1ncn2[C@@H]1O[C@@H](CO)[C@H](O)[C@H]1O
inactive: Potency [1] | Potency [5] | Potency [10] | Potency [6]

CC(C)(C)NC(=O)Nc1cccc(Nc2ncc(F)c(NC(C)(C)CO)n2)c1
inactive: Potency [1] | Potency [3]
active: Potency [4] 3.72 µM | Potency [5] 13.2 µM | Potency [10] 20.9 µM | Potency [6] 3.72 µM

O=C1NC(=O)C(=Cc2ccc3c(c2)OC(F)(F)O3)S1
active: Potency [5] 7.43 µM | Potency [10] 1.66 µM
inactive: Potency [1]

O=C(O)c1c(Cl)c(Cl)c(Cl)c(Cl)c1-c1c2cc(I)c(=O)c(I)c-2oc2c(I)c(O)c(I)cc12
active: Potency [1] 14.8 µM | Potency [4] 13.2 µM

C[C@H](NC(=O)c1sccc1OCc1ccc(Cl)cc1)c1ccccc1
active: Potency [1] 16.6 µM | Potency [4] 16.6 µM | Potency [2] 18.7 µM

Cn1cc(C=C2C(=O)Nc3cccnc32)c2ccccc21
active: Potency [5] 18.7 µM
inactive: Potency [1] | viability [2] 130% | Potency [6]

COCCOc1nc(-c2ccc(Cl)c(Cl)c2)n(-c2ccc(NC(=O)CCl)cc2)n1
active: Potency [8] 8.33 µM | Potency [9] 18.7 µM | Potency [7] 16.6 µM | Potency [4] 20.9 µM | Potency [5] 20.9 µM | Potency [3] 26.4 µM | Potency [10] 14.8 µM | Potency [6] 16.6 µM

COC[C@@H](c1ccc(C(F)(F)F)cc1)N1CCN(C2(C)CCN(C(=O)c3c(C)ncnc3C)CC2)C[C@H]1C
active: Potency [10] 16.6 µM
inactive: Potency [1] | Potency [5] | viability [2] 118%

C[N+](C)(C)CC(=O)O
inactive: Potency [8] | Potency [9] | Potency [7] | Potency [3] | Potency [10]

CCN(CC)CCOc1ccc(C(=C(Cl)c2ccccc2)c2ccccc2)cc1
active: Potency [3] 16.6 µM
inactive: Potency [1] | Potency [5]

COc1ccc(-c2oc3c(CC=C(C)C)c(OC4O[C@H](CO)[C@@H](O)[C@H](O)[C@@H]4O)cc(O)c3c(=O)c2OC2O[C@@H](C)[C@H](O)[C@@H](O)[C@@H]2O)cc1 (some centres not stated)
active: Potency [8] 13.2 µM | Potency [9] 23.5 µM | Potency [7] 13.2 µM | Potency [4] 20.9 µM | Potency [2] 20.9 µM | Potency [10] 23.5 µM
